Source: the supplement of paper PMC12282887
± gives the standard deviation of the averaged measurements.

Columns and labels:
Experiment in all cases: promoter activity interaction Z-score (Lux/OD deviation from empty-vector control); higher = stronger promoter induction by the compound
[1] = system: E. coli BW25113 acrABp lux reporter
In short: (§1)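 E. coli BW25113 (wild type or marA, soxS or rob deletion) carrying low-copy luxCDABE promoter reporters grew in 40 µl LB Lennox in 384-well plates at 37°C. Each compound was tested at four 1:2 dilutions in biological duplicates. OD600 and luminescence were read every 30 min for 12 h. Areas were taken over 0–8 h (wild type) or 1–9 h (mutants), and wells below 10% of median growth area were removed. The score is the Z-transformed residual of growth-normalised luminescence fitted against the empty-vector control.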

[2] = system: E. coli BW25113 micFp lux reporter
In short: as §1

[3] = system: E. coli BW25113 ompFp lux reporter
In short: as §1

[4] = system: E. coli BW25113 robp lux reporter
In short: as §1

[5] = system: E. coli BW25113 soxSp lux reporter
In short: as §1

[6] = system: E. coli BW25113 tolCp lux reporter
In short: as §1

[7] = 35.6 µg/ml, genetic background: wild type
[8] = 35.6 µg/ml, genetic background: ΔmarA
[9] = 35.6 µg/ml, genetic background: Δrob
[10] = 35.6 µg/ml, genetic background: ΔsoxS
[11] = 71.1 µg/ml, genetic background: wild type
[12] = 71.1 µg/ml, genetic background: ΔmarA
[13] = 71.1 µg/ml, genetic background: Δrob
[14] = 71.1 µg/ml, genetic background: ΔsoxS
[15] = 142.3 µg/ml, genetic background: wild type
[16] = 142.3 µg/ml, genetic background: ΔmarA
[17] = 142.3 µg/ml, genetic background: Δrob
[18] = 142.3 µg/ml, genetic background: ΔsoxS
[19] = 284.5 µg/ml, genetic background: wild type
[20] = 284.5 µg/ml, genetic background: ΔmarA
[21] = 284.5 µg/ml, genetic background: Δrob
[22] = 284.5 µg/ml, genetic background: ΔsoxS

CC[C@H](C)[C@H](N)C1=N[C@H](C(=O)N[C@@H](CC(C)C)C(=O)N[C@H](CCC(=O)O)C(=O)N[C@H](C(=O)N[C@H]2CCCCNC(=O)[C@H](CC(N)=O)NC(=O)[C@@H](CC(=O)O)NC(=O)[C@H](Cc3cnc[nH]3)NC(=O)[C@@H](Cc3ccccc3)NC(=O)[C@H]([C@@H](C)CC)NC(=O)[C@@H](CCCN)NC2=O)[C@@H](C)CC)CS1 [Bacitracin]
promoter activity interaction Z-score [1, 7]: 0.238 ± 0.011
promoter activity interaction Z-score [1, 8]: 0.0967 ± 0.69
promoter activity interaction Z-score [1, 9]: 0.103 ± 0.11
promoter activity interaction Z-score [1, 10]: -0.486 ± 0.28
promoter activity interaction Z-score [1, 11]: -0.189 ± 0.25
promoter activity interaction Z-score [1, 12]: -0.152 ± 0.45
promoter activity interaction Z-score [1, 13]: -0.3 ± 0.21
promoter activity interaction Z-score [1, 14]: -0.354 ± 0.56
promoter activity interaction Z-score [1, 15]: -0.563 ± 0.27
promoter activity interaction Z-score [1, 16]: 0.111 ± 0.27
promoter activity interaction Z-score [1, 17]: -0.64 ± 0.089
promoter activity interaction Z-score [1, 18]: -0.484 ± 0.29
promoter activity interaction Z-score [1, 19]: -0.416 ± 0.21
promoter activity interaction Z-score [1, 20]: -0.491 ± 0.073
promoter activity interaction Z-score [1, 21]: -0.296 ± 0.36
promoter activity interaction Z-score [1, 22]: 0.474 ± 0.51
promoter activity interaction Z-score [2, 7]: -0.0989 ± 0.035
promoter activity interaction Z-score [2, 8]: -0.0164 ± 0.05
promoter activity interaction Z-score [2, 9]: 0.0475 ± 0.15
promoter activity interaction Z-score [2, 10]: -0.478 ± 0.18
promoter activity interaction Z-score [2, 11]: -0.268 ± 0.032
promoter activity interaction Z-score [2, 12]: -0.0396 ± 0.049
promoter activity interaction Z-score [2, 13]: -0.239 ± 0.028
promoter activity interaction Z-score [2, 14]: -0.278 ± 0.083
promoter activity interaction Z-score [2, 15]: -0.506 ± 0.083
promoter activity interaction Z-score [2, 16]: -0.139 ± 0.089
promoter activity interaction Z-score [2, 17]: -0.177 ± 0.087
promoter activity interaction Z-score [2, 18]: -0.0874 ± 0.23
promoter activity interaction Z-score [2, 19]: 0.124 ± 0.091
promoter activity interaction Z-score [2, 20]: -0.167 ± 0.014
promoter activity interaction Z-score [2, 21]: -0.188 ± 0.095
promoter activity interaction Z-score [2, 22]: 0.2 ± 0.17
promoter activity interaction Z-score [3, 7]: 0.637 ± 0.23
promoter activity interaction Z-score [3, 8]: 0.358 ± 0.11
promoter activity interaction Z-score [3, 9]: 0.253 ± 0.87
promoter activity interaction Z-score [3, 10]: -0.738 ± 0.32
promoter activity interaction Z-score [3, 11]: 0.389 ± 0.42
promoter activity interaction Z-score [3, 12]: 0.103 ± 0.39
promoter activity interaction Z-score [3, 13]: -0.153 ± 0.32
promoter activity interaction Z-score [3, 14]: -0.256 ± 0.011
promoter activity interaction Z-score [3, 15]: -0.463 ± 0.37
promoter activity interaction Z-score [3, 16]: 0.405 ± 1.2
promoter activity interaction Z-score [3, 17]: -0.823 ± 0.087
promoter activity interaction Z-score [3, 18]: 0.0137 ± 0.45
promoter activity interaction Z-score [3, 19]: 1.52
promoter activity interaction Z-score [3, 20]: 0.962 ± 0.71
promoter activity interaction Z-score [3, 21]: 1.05 ± 1.1
promoter activity interaction Z-score [3, 22]: 1.9 ± 0.51
promoter activity interaction Z-score [4, 7]: 0.859 ± 0.14
promoter activity interaction Z-score [4, 8]: -0.334 ± 0.088
promoter activity interaction Z-score [4, 9]: 0.568 ± 0.89
promoter activity interaction Z-score [4, 10]: 0.00456 ± 0.7
promoter activity interaction Z-score [4, 11]: 0.186 ± 0.99
promoter activity interaction Z-score [4, 12]: 0.452 ± 0.16
promoter activity interaction Z-score [4, 13]: 0.266 ± 0.06
promoter activity interaction Z-score [4, 14]: -0.45 ± 0.04
promoter activity interaction Z-score [4, 15]: -0.429 ± 0.72
promoter activity interaction Z-score [4, 16]: 0.326 ± 0.28
promoter activity interaction Z-score [4, 17]: -0.561 ± 0.13
promoter activity interaction Z-score [4, 18]: -0.919 ± 0.74
promoter activity interaction Z-score [4, 19]: -0.714 ± 0.18
promoter activity interaction Z-score [4, 20]: -0.548 ± 0.32
promoter activity interaction Z-score [4, 21]: -0.858 ± 1
promoter activity interaction Z-score [4, 22]: -0.93 ± 0.068
promoter activity interaction Z-score [5, 7]: 0.0222 ± 0.019
promoter activity interaction Z-score [5, 8]: -0.0752 ± 0.056
promoter activity interaction Z-score [5, 9]: 0.145 ± 0.063
promoter activity interaction Z-score [5, 10]: -0.325 ± 0.089
promoter activity interaction Z-score [5, 11]: -0.173 ± 0.011
promoter activity interaction Z-score [5, 12]: -0.209 ± 0.049
promoter activity interaction Z-score [5, 13]: -0.232 ± 0.096
promoter activity interaction Z-score [5, 14]: -0.288 ± 0.14
promoter activity interaction Z-score [5, 15]: -0.325 ± 0.11
promoter activity interaction Z-score [5, 16]: -0.318 ± 0.0051
promoter activity interaction Z-score [5, 17]: -0.254 ± 0.028
promoter activity interaction Z-score [5, 18]: -0.236 ± 0.42
promoter activity interaction Z-score [5, 19]: -0.265 ± 0.017
promoter activity interaction Z-score [5, 20]: -0.188 ± 0.075
promoter activity interaction Z-score [5, 21]: -0.556 ± 0.091
promoter activity interaction Z-score [5, 22]: 0.196
promoter activity interaction Z-score [6, 7]: 0.175 ± 0.14
promoter activity interaction Z-score [6, 8]: 0.3 ± 0.76
promoter activity interaction Z-score [6, 9]: -0.634 ± 0.13
promoter activity interaction Z-score [6, 10]: -0.127 ± 0.13
promoter activity interaction Z-score [6, 11]: -0.904 ± 0.76
promoter activity interaction Z-score [6, 12]: -0.251 ± 0.39
promoter activity interaction Z-score [6, 13]: -0.77 ± 0.38
promoter activity interaction Z-score [6, 14]: -0.771 ± 0.63
promoter activity interaction Z-score [6, 15]: -1.08 ± 0.47
promoter activity interaction Z-score [6, 16]: -0.183 ± 0.34
promoter activity interaction Z-score [6, 17]: -0.421 ± 0.15
promoter activity interaction Z-score [6, 18]: -0.321 ± 0.69
promoter activity interaction Z-score [6, 19]: -0.273 ± 0.36
promoter activity interaction Z-score [6, 20]: -0.299 ± 0.51
promoter activity interaction Z-score [6, 21]: -1.24 ± 0.052
promoter activity interaction Z-score [6, 22]: -0.245 ± 0.87
